Assay results taken from PubChem BioAssay AID1159580 (chemical genetic matrix, 2015).
Among all 5,500 compounds or so, about 2,000 (36%) were called active. Another 18% or so got no clear call; they are omitted. Rule as the data show it: active = normalized growth mostly below about 0.91 (no sharp cut-off); inconclusive = no clear call, values can overlap the other calls; inactive = mostly above about 0.92. This is one part of the list.

Assay: chemical genetic growth profiling, strain panel (AID 1159580);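 also: tested at 20 µM; growth read once vehicle control cultures reached saturation at 30 °C; 1 = growth at the plate median or of vehicle wells; lower values mean less growth of the strain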
Details: S. cerevisiae deletion strains, growth OD

Measured: normalized growth

CN(C)CC/C=C1\c2ccccc2COc2ccccc21
inactive: locus YAL013W, strain DEP1, active compounds read low 0.998 | locus YAL040C, strain CLN3, active compounds read low 0.997 | locus YCL061C, strain MRC1 (second series), active compounds read low 0.992 | locus YDR150W, strain NUM1, active compounds read low 1.01 | locus YDR363W, strain ESC2, active compounds read low 0.944 | locus YER002W, strain NOP16, active compounds read low 1.01 | locus YGR078C, strain PAC10, active compounds read low 1.01 | locus YJR075W, strain HOC1, active compounds read low 0.952 | locus YMR263W, strain SAP30, active compounds read low 0.991 | locus YNL128W, strain TEP1, active compounds read low 1.01 | locus YNL153C, strain GIM3, active compounds read low 1.03 | locus YNL175C, strain NOP13, active compounds read low 1.02 | locus YNL197C, strain WHI3, active compounds read low 1 | locus YNL224C, strain SQS1, active compounds read low 1.03 | locus YOR083W, strain WHI5 (second series), active compounds read low 0.997
